The values below come from paper PMC7819943, “Rice protein-binding microarrays: a tool to detect cis-acting elements near promoter regions in rice”.

In all, about 68,000 sequences were measured (“fluorescence intensity (a.u.)”: median about 9,100, highest 2% from about 16,000 on). The full list was thinned out, with the highest values kept by preference.

Sequence of OsWRKY34 (Q0JBA9 entry or part of it): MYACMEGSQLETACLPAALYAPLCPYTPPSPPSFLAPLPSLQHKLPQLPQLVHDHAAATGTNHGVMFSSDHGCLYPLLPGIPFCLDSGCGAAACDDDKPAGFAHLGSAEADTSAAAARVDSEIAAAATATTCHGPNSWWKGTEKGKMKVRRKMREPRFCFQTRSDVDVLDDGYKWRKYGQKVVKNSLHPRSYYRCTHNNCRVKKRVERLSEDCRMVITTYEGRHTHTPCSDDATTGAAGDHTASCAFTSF

The assay concerns the target OsWRKY34 (Oryza sativa, UniProt Q0JBA9 1-250). Kind of assay: protein-binding microarray (RPBM); PBS, 2% BSA, 51.3 ng/ul salmon testes DNA, 50 uM zinc acetate, 200 nM TF, 25 C, 1 h; high values mean tight binding. The conditions noted are these: protein: recombinant; tags: N-terminal polyhistidine and DsRed monomer fusion (pET32a); label: CyDye5-dUTP incorporated in the synthesized complementary strand; 3' TTTTT single-stranded linker to array surface; dsDNA, one strand shown. Summed up: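 The binding signal is fluorescence intensity per array feature (arbitrary units). Readings came from an Axon 4000B scanner after a washed, 2% BSA-blocked, double-stranded custom Agilent array had been incubated for 1 h at 25 °C with 200 nM protein and 50 µM zinc acetate. The protein was a Ni–NTA-purified transcription factor fused N-terminally to polyhistidine and DsRed, expressed in E. coli BL21-CodonPlus.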
“TTCTCTTTTATCTGTTTGCTTCCTATAAATTCTACGCGATCGGAGTCACCTAGTGCAG”: the binding signal is 8480 fluorescence intensity (a.u.). The same measure for “GAACTGCTCCCTCCATCCATAAATATTTGACGCCGTTGACCGGAGTCACCTAGTGCAG”: 11900 fluorescence intensity (a.u.). Take “GCCATTGACAGCGTTGACCAAGTCAGCCGCTCCAGCCTCTCGGAGTCACCTAGTGCAG”: the binding signal was 14200 fluorescence intensity (a.u.). The same measure for “TTTCTTGGTCTTTGGGTTAAATGTGGTTATGCCTTATATTCGGAGTCACCTAGTGCAG”: 8260 fluorescence intensity (a.u.); for “GTGTGGCGGACATGTGGGCCCATGATTTTTATTATTTTTCCGGAGTCACCTAGTGCAG”: 9790 fluorescence intensity (a.u.); for “AACTTTTTCATGTCACTTCACTTTTTTTTGTTAGCAGCCTCGGAGTCACCTAGTGCAG”: 11200 fluorescence intensity (a.u.). The same measure for “TTTTGTCCTTCAACCTGTTGAAGTTGTTTTCAGTTGTTCACGGAGTCACCTAGTGCAG”: 11600 fluorescence intensity (a.u.). In the case of “AATGAAAAATGGGGATGGGATTGGGATTGAGAAATGAATGCGGAGTCACCTAGTGCAG” it was 9280 fluorescence intensity (a.u.); in that of “CACTTTTTCATGGATTTTTACTTATTTAATGATTTTTTATCGGAGTCACCTAGTGCAG”, 8240 fluorescence intensity (a.u.). Regarding “ACCTTAATTAATTAATCTTGTTTTCTCATGGAGTTGTCATCGGAGTCACCTAGTGCAG”, the binding signal is 10400 fluorescence intensity (a.u.). As to “CCACCATGGTCTCGCTCATTCTGTTTGCTTCACCTACTCTCGGAGTCACCTAGTGCAG”, the binding signal is 14500 fluorescence intensity (a.u.).

In the case of “AATGGCTAGCGTATAATCTGTCTTGGAATCACTTTGCTGCCGGAGTCACCTAGTGCAG”, the binding signal is 8120 fluorescence intensity (a.u.).

For the sequence “GCTAGCGCTGGAATGGTCCTACTTCTTTCATTTACAACATCGGAGTCACCTAGTGCAG”, the binding signal is 8690 fluorescence intensity (a.u.).

In the case of “AAACAAACACAGAGCTTCTCTCCTCTGTTCTCCTTCTCTGCGGAGTCACCTAGTGCAG”, the binding signal was 8090 fluorescence intensity (a.u.).

With “GATTGGTTGTTTGTTCTGTTTTGGACATGCTTGTTAATTACGGAGTCACCTAGTGCAG”, the binding signal is 17100 fluorescence intensity (a.u.). The same measure for “CACCCTTCTTCTCACCCATTGACGGATGCCCTGGAGGTTTCGGAGTCACCTAGTGCAG”: 10400 fluorescence intensity (a.u.).

As for “AAAATTCCTAAAACTACTTGCTACTATTCTCTCTCCAACTCGGAGTCACCTAGTGCAG”, the binding signal was 8240 fluorescence intensity (a.u.). The same measure for “GATTTTTAGTGAATATAATGAAATTTCACAGGGGAGGGGCCGGAGTCACCTAGTGCAG”: 13400 fluorescence intensity (a.u.); for “ATACTCTCATTTTTGTTTGCTCTATTCTTTGCTTTTAGAACGGAGTCACCTAGTGCAG”: 10200 fluorescence intensity (a.u.). The same measure for “GGTAGGGCTGCCGCCGGTGGGTAGGGGTGGTGGATTTTTTCGGAGTCACCTAGTGCAG”: 14400 fluorescence intensity (a.u.); for “ATTTTTTTCGGTTTGGTTGATTTTATTGAGTTACATTTACCGGAGTCACCTAGTGCAG”: 10900 fluorescence intensity (a.u.); for “GCAGTTTCAGTGTGTGTTTGGTTGCAAGTTGTTGCATCTGCGGAGTCACCTAGTGCAG”: 8410 fluorescence intensity (a.u.).

Turning to “TGGAGGTGGTGGTGGGAGGAAGGGGAGGAGGAGGCGCGGCCGGAGTCACCTAGTGCAG”, the binding signal is 15100 fluorescence intensity (a.u.).

Consider “TCAGTGTCGGCCGCGATGTCTTTGCAGCTTTGCTGGTTTTCGGAGTCACCTAGTGCAG”, for which the binding signal is 8090 fluorescence intensity (a.u.). The same measure for “CTAGCTCACACACAATTGCATACACCTAGCTCAAAAGCCTCGGAGTCACCTAGTGCAG”: 9080 fluorescence intensity (a.u.); for “AAATCCCCTTGTTACCGCGCGTTGTTTGGTTGTACCGCGCCGGAGTCACCTAGTGCAG”: 16600 fluorescence intensity (a.u.); for “ACCGTCTCATCTTCTTCTTCCTCCTCCTCTGATCTTCTCCCGGAGTCACCTAGTGCAG”: 8220 fluorescence intensity (a.u.).

“ATGCCGTTGACTTTTTAAAATATATTTGACCATTTCCTATCGGAGTCACCTAGTGCAG”: the binding signal is 21700 fluorescence intensity (a.u.).

“TTGTGTTTGGGCGGGAGAATTTTTGGGGATAGATTTGCGCCGGAGTCACCTAGTGCAG”: the binding signal is 18500 fluorescence intensity (a.u.).

As to “CGCTGATTGGGTTGGGTCGGGTTAGCTTTGGTTTCAATGCCGGAGTCACCTAGTGCAG”, the binding signal was 11200 fluorescence intensity (a.u.). The same measure for “CCTCCGTTTTTAAATATTTGATGCCGTTGACTTTTTAAAACGGAGTCACCTAGTGCAG”: 19900 fluorescence intensity (a.u.). Regarding “CTCTTCTCCTCCAAGGATGGGGAGGTGGGGATGGTGGGGACGGAGTCACCTAGTGCAG”, the binding signal is 19400 fluorescence intensity (a.u.). As for “ATCTTCGGTGTACTATTGGGTCATGATTTGACCCATCTAACGGAGTCACCTAGTGCAG”, the binding signal is 24900 fluorescence intensity (a.u.). Turning to “GGGATTTCATATATCTGGTTTTGCGGTTGGGGACGATTTTCGGAGTCACCTAGTGCAG”, the binding signal was 12300 fluorescence intensity (a.u.). Turning to “TCGTTGACTTTTTTCTTAGTCAAATTTCTTTAAGTTTGACCGGAGTCACCTAGTGCAG”, the binding signal was 42400 fluorescence intensity (a.u.). The same measure for “TTATTTTTCGTTCCTTCTTTTTTTCTCTCTCACTTTTCTCCGGAGTCACCTAGTGCAG”: 11300 fluorescence intensity (a.u.). In the case of “ATCTCGGTCTCTCACAAGACACACAGCTAATTAGCTCTATCGGAGTCACCTAGTGCAG” it was 8470 fluorescence intensity (a.u.); in that of “CGTTGAGTTGGTTTAGGGGTGGACTGATTTGCCTTTGCCCCGGAGTCACCTAGTGCAG”, 12900 fluorescence intensity (a.u.); in that of “CTTTTTTTCCAACGTTTGACCATTTGTCTTATTCAAAAAACGGAGTCACCTAGTGCAG”, 8560 fluorescence intensity (a.u.). Take “GTCAAGAATGTGCTAAAAAGTCAACGGTGTCAAACAGTTTCGGAGTCACCTAGTGCAG”: the binding signal was 10600 fluorescence intensity (a.u.). In the case of “TTAAGGGCATGTTTAGTTCTCAAACAAAATTTTCTAGCTGCGGAGTCACCTAGTGCAG” it was 8270 fluorescence intensity (a.u.); in that of “GCCTCTGCCCATCGCATCGATCCCCGCCGTCCCTCCACCCCGGAGTCACCTAGTGCAG”, 11000 fluorescence intensity (a.u.).
